From PubChem BioAssay
An excerpt weighted towards active compounds, which were near 3.6% of everything screened.
Wnt act = activators of Wnt/beta-catenin signaling; activation, % at 9.35 µM; 300,000 compounds, 1.2% hits; Wnt/beta-catenin reporter cell assay, activator, plate reader; AID 743398; in the data active = activation above about 30%, passing the limit was not always enough;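 also: 0% = neutral control wells and 100% = positive control wells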
esBAF inh = inhibitors of esBAF chromatin remodeling in mouse ES cells; Bmi1-luciferase knock-in reporter, 24 h; 100% = twice the neutral-well signal; 350,000 compounds, 2% hits; reporter increase, % at 12.5 µM; in the data active = activation above about 40%;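 also: 0% = median of the plate's neutral control wells and 100% = double that signal; a rise in the Bmi1 reporter signal indicates esBAF inhibition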
MITF TRPM1 HTS = activators of MITF-driven TRPM1 promoter activity in SK-MEL-5 cells. SK-MEL-5 TRPM1-promoter luciferase, 24 h; % of positive control, neutral wells = 0. activation, % at 12.5 µM. 300,000 compounds, 0.75% hits. AID 588334;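 active = mean activation of at least 80% with every replicate also reaching 80%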;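 also: 0% = neutral control wells and 100% = parthenolide positive control wells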
APOBEC3A inh = inhibitors of human APOBEC3A DNA deaminase; inhibition, % at 20 µM; AID 493011; 330,000 compounds, 0.41% hits; recombinant A3A, FAM/TAMRA ssDNA deamination fluorescence;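 active = at least 40% inhibition at 20 µM here, with at most 30% in a related deaminase screen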;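 also: plate controls were A3A with DMSO for no effect and wells lacking A3A enzyme for full effect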
Target sequence (P31941 whole entry, looked up): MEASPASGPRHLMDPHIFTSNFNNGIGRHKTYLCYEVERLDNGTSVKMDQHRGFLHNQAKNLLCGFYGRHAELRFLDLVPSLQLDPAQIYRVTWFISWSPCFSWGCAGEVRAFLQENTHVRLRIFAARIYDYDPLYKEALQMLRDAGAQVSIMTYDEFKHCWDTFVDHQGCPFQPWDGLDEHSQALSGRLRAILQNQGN
PHOSPHO1 block = PHOSPHO1 (human) inhibition. recombinant PHOSPHO1, absorbance phosphatase assay. 290,000 compounds, 1.1% hits. inhibition, % at 13.3 µM; in the data active = inhibition above about 60%
Target sequence (Q8TCT1 whole entry, looked up): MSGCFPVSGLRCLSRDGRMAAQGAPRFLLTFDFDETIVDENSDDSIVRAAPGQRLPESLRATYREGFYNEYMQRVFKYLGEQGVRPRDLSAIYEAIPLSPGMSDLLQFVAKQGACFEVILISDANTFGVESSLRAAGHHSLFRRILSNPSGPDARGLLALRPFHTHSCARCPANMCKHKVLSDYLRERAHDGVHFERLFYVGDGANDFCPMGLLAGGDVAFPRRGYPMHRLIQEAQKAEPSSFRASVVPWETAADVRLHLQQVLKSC
APOBEC3G inh = blocks human APOBEC3G single-stranded DNA deamination. recombinant A3G, ssDNA deamination FAM/TAMRA fluorescence. inhibition, % at 20 µM. 330,000 compounds, 0.28% hits. AID 493012;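 active = inhibition of at least 40% at 20 µM, with no more than 30% in the related APOBEC3A deaminase screen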;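 also: plate controls were DMSO wells with A3G for no effect and wells lacking A3G enzyme for full effect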
An asterisk follows results filed as active; nt = no result shown.

SMILES	Wnt act	esBAF inh	MITF TRPM1 HTS	APOBEC3A inh	PHOSPHO1 block	APOBEC3G inh
O=C(N=Nc1c(O)[nH]c2ccccc12)c1ccc2c(c1)OCO2	46*	nt	0	-5	32	-7
CN(C)/C=C1\C(=O)N(c2ccc([N+](=O)[O-])cc2)N=C1c1ccccc1	nt	53*	36	-6	0	-7
Cc1ccc(/C=N/Nc2nc3ccccc3s2)o1	35*	nt	21	-1	3	-9
CCCOc1ccc(-c2cnc(SCC(N)=O)nc2N)cc1	-3	10	7	-1	-42	-3
Cc1ccc2[nH]c(=O)c(NC(N)=S)nc2c1	nt	1	5	3	-40	3
N#Cc1cn(-c2ccccc2)nc1-c1ccc2c(c1)OCCO2	0	51*	123*	-1	-31	-6
Cc1cc(N2CCN(c3ccccc3)CC2)nc2ccccc12	4	24	8	-7	47	-2
COc1ccc(-c2[nH]ncc2CN(C)CCc2c(C)n[nH]c2C)c(F)c1	-1	4	-1	0	67*	1
CN(C)C(=O)C[C@H]1CC[C@@H]2[C@H](COc3ccc(NC(=O)Nc4cccc(Cl)c4)cc3C(=O)N2C)O1	nt	1	nt	nt	nt	nt
CCCC(=O)N/C(N)=N/c1nc2ccccc2o1	46*	nt	88*	0	44	1
CO[C@H]1CN(C)C(=O)c2ccc(NC(=O)NC(C)C)cc2OC[C@H](C)N(C(=O)CN(C)C)C[C@@H]1C	nt	-6	nt	nt	nt	nt
c1ccc(-c2noc(-c3ccc4c(c3)OCO4)n2)cc1	12	nt	3	2	8	4
CC1(C)CC(=O)C2=C(C1)NC(SCC(=O)Nc1ccccc1)=C(C#N)C2c1ccco1 (stereo not given)	nt	14	17	-2	2	-5
Cn1c(SCC(=O)c2ccccc2)nnc1-c1cccnc1	5	33	nt	2	18	-1
CCOC(=O)c1sc(NC(=O)c2cccs2)cc1C	nt	65*	46	1	29	-4
COc1cccc(OCc2cc(C(=O)N(C)Cc3nc(C)cs3)no2)c1	27	78*	74	-2	23	-8
O=C(O)C[C@@H]1CC[C@H](NC(=O)c2ccccc2F)[C@H](CO)O1	nt	3	nt	nt	nt	nt
C[C@H]1CN([C@@H](C)CO)C(=O)c2cc(NC(=O)Nc3ccc(F)cc3)ccc2O[C@H]1CN(C)C(=O)Nc1ccc(C(F)(F)F)cc1	nt	-1	nt	nt	nt	nt
COC(=O)c1ccc(COc2ccc(/C=N/N3CCN(C)CC3)cc2)cc1	-2	nt	50	-3	-7	-11
Cc1nc(-c2ccc(NC(=O)C3CCCCC3)cc2)cs1	nt	68*	71	2	12	-1
Cc1csc(N/N=C/c2c(F)cccc2Cl)n1	8	45*	19	-5	15	-10
O=C(c1cc([N+](=O)[O-])ccc1N1CCOCC1)N1CCCCC1	nt	nt	11	-1	35	-5
Cc1ccc(NCc2ccccc2O)cc1	nt	49*	56	-2	-1	-6
COc1ccc(Cc2nc3ccc(C(=O)N(C)Cc4nccn4C)cc3o2)cc1	-2	-2	nt	nt	nt	nt
C[C@H](CO)N1C[C@H](C)[C@H](CN(C)C(=O)C2CCC2)Oc2cc(C3=CCCC3)ccc2S1(=O)=O	nt	3	nt	nt	nt	nt
SMILES	Wnt act	esBAF inh	MITF TRPM1 HTS	APOBEC3A inh	PHOSPHO1 block	APOBEC3G inh
O/N=C/c1ccc2cccc(O)c2n1	3	4	-6	2	23	1
COC(=O)C1C(=O)c2c([nH]c(C(=O)OCCOC(C)C)c2C)CC1C (stereo not given)	nt	nt	nt	-6	4	-7
C[C@@H]1CCCCO[C@H](CN(C)Cc2ccc(C(F)(F)F)cc2)[C@@H](C)CN([C@@H](C)CO)C(=O)c2cc(NC(=O)Nc3ccccc3)ccc2O1	nt	5	nt	nt	nt	nt
Cc1noc(C)c1-c1csc(N2CCC(C(N)=O)CC2)n1	22	74*	48	-5	nt	-8
CNC(=O)C[C@@H]1CC[C@H]2[C@@H](COc3ccc(NC(=O)c4cc(F)cc(F)c4)cc3C(=O)N2C)O1	nt	2	nt	nt	nt	nt
Cc1ccccc1CNC(=O)Cc1ccccc1[N+](=O)[O-]	25	42*	30	-4	-2	-4
C[C@@H]1CN([C@H](C)CO)C(=O)c2cccc(NC(=O)Nc3cccc4ccccc34)c2O[C@@H]1CN(C)Cc1ccc(Oc2ccccc2)cc1	nt	-2	nt	nt	nt	nt
Cc1ccnc(SCc2cc(=O)c(OC(=O)c3ccc(Br)o3)co2)n1	51*	nt	0	-1	-2	-7
CCCOC(=O)c1c(NC(=O)/C=C/c2cnn(C)c2C)sc(C(=O)OCC)c1C	nt	5	12	0	29	-5
C[C@@H]1CCCCO[C@@H](CN(C)S(=O)(=O)c2ccc(Cl)cc2)[C@@H](C)CN([C@@H](C)CO)C(=O)c2cc(NC(=O)CCC(F)(F)F)ccc2O1	nt	12	nt	nt	nt	nt
COc1ccc(C(=O)Nc2ccc(S(=O)(=O)Nc3ncccn3)cc2)cc1OC	0	nt	4	-3	60*	-10
C=CCNC(=S)NNC(=O)c1ccc(OCC(C)C)cc1	-1	-6	1	-5	60*	-5
CC(C)NC(=O)NCC[C@@H]1CC[C@H](NC(=O)c2ccc(F)cc2)[C@H](CO)O1	nt	1	nt	nt	nt	nt
Cc1sc(NC(=O)c2ccc(Cl)s2)c(C(N)=O)c1C	42*	30	31	-1	17	-6
O=S(=O)(N[C@H]1CC[C@H](CCn2cc(-c3cccnc3)nn2)O[C@H]1CO)c1ccc(Cl)cc1	nt	6	nt	nt	nt	nt
Cc1cccc(C)c1NC(=O)c1c[nH]c2ccccc12	23	49*	77	-3	33	-6
COc1ccccc1-c1ccc(Nc2cccc(C(F)(F)F)c2)nn1	nt	45*	21	-13	-6	-2
COc1ccc(S(=O)(=O)Nc2ccc3c(c2)C(=O)N([C@@H](C)CO)C[C@H](C)[C@@H](CN(C)C(=O)Nc2c(C)noc2C)OCCCC[C@@H](C)O3)cc1	nt	1	nt	nt	nt	nt
N#Cc1c(/N=C/c2ccc(-c3ccccc3C(=O)O)o2)sc2c1CCCC2	9	57*	38	31	-3	7
COC(=O)Nc1c(-c2ccccc2)nc2ccccn12	nt	3	-7	1	-45	-5
N#C[C@H]1[C@H](c2ccc(C#Cc3ccc(F)cc3)cc2)[C@H](CO)N1c1nc(-c2ccccc2)cs1	nt	6	nt	nt	nt	nt
O=C(NCCSc1ccccc1)c1ccccc1F	-1	47*	nt	nt	nt	nt
Cc1cc(C(=O)CSc2nnc(-c3ccc(OC(F)F)cc3)o2)c(C)n1Cc1cccs1	0	-2	nt	-3	94*	-2
C=CCSc1nc2sc3c(c2c(=O)n1CC)CCc1ccccc1-3	nt	-3	-3	-5	87*	-2
O=C(NCC[C@H]1CC[C@@H](NC(=O)c2cnccn2)[C@H](CO)O1)c1ccc2c(c1)OCO2	nt	-1	nt	nt	nt	nt
C[C@H]1CN([C@@H](C)CO)C(=O)c2cccc(NS(=O)(=O)c3ccccc3)c2O[C@H]1CN(C)S(=O)(=O)c1ccc(F)cc1	nt	-3	nt	nt	nt	nt
CCNC(=O)C[C@H]1CC[C@H]2[C@@H](COC[C@@H](O)CN2S(=O)(=O)c2ccc(Oc3ccccc3)cc2)O1	nt	-2	nt	nt	nt	nt
CCC1CCc2sc(C(=O)NCC3CCCO3)cc2C1 (stereo not given)	55*	66*	76	-1	nt	-5
CO[C@@H]1CN(C)C(=O)c2cc(NC(=O)NC(C)C)ccc2OC[C@@H](C)N(Cc2cncnc2)C[C@H]1C	nt	1	nt	nt	nt	nt
